In PubChem BioAssay AID1159580 (chemical genetic matrix, 2015):
“And” between values parts separate entries of the source, which are not always exact repeats. Equal values may be shown once. Among all 5,500 compounds or so, about 2,000 (36%) were called active. Another 18% or so got no clear call; they are omitted. No stated cut-off is given here; in the data, active means normalized growth mostly below about 0.91 (no sharp cut-off); inconclusive means no clear call, values can overlap the other calls; inactive means mostly above about 0.92. The list shows a part of the results.

Experiment: chemical genetic growth profiling, strain panel (AID 1159580);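 further: tested at 20 µM; growth read once vehicle control cultures reached saturation at 30 °C; 1 = growth at the plate median or of vehicle wells; lower values mean less growth of the strain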
Details: growth OD
[1] = S. cerevisiae deletion strains, locus YAL040C, strain CLN3, hits give low values
[2] = S. cerevisiae deletion strains, locus YER002W, strain NOP16, hits give low values
[3] = S. cerevisiae deletion strains, locus YGR078C, strain PAC10, hits give low values
[4] = S. cerevisiae deletion strains, locus YNL175C, strain NOP13, hits give low values
[5] = S. cerevisiae deletion strains, locus YNL197C, strain WHI3, hits give low values
[6] = S. cerevisiae deletion strains, locus YNL224C, strain SQS1, hits give low values
[7] = S. cerevisiae deletion strains, locus YNL322C, strain KRE1, hits give low values
[8] = S. cerevisiae deletion strains, locus YOR083W, strain WHI5 (second series), hits give low values
[9] = S. cerevisiae deletion strains, locus YPL241C, strain CIN2, hits give low values

Measured: normalized growth

CC(=O)NCCc1c[nH]c2ccc(O)cc12
inactive: [1] 1 | S. cerevisiae deletion strains, locus YBR021W, strain FUR4, hits give low values 1.03 | S. cerevisiae deletion strains, locus YBR229C, strain ROT2, hits give low values 0.96 | S. cerevisiae deletion strains, locus YCL029C, strain bik1, hits give low values 0.98 | S. cerevisiae deletion strains, locus YDL035C, strain GPR1, hits give low values 1.01 | S. cerevisiae deletion strains, locus YDL074C, strain BRE1, hits give low values 0.953 | S. cerevisiae deletion strains, locus YDL101C, strain DUN1, hits give low values 0.977 | S. cerevisiae deletion strains, locus YDL134C, strain PPH21, hits give low values 0.993 | S. cerevisiae deletion strains, locus YDL185W, strain tfp1, hits give low values 0.983 | S. cerevisiae deletion strains, locus YDL192W, strain arf1, hits give low values 0.982 | S. cerevisiae deletion strains, locus YDR101C, strain arx1, hits give low values 0.929 | S. cerevisiae deletion strains, locus YDR150W, strain NUM1, hits give low values 1.01 | S. cerevisiae deletion strains, locus YDR162C, strain NBP2, hits give low values 0.999 | S. cerevisiae deletion strains, locus YDR318W, strain mcm21, hits give low values 0.992 | S. cerevisiae deletion strains, locus YDR388W, hits give low values 0.991 | S. cerevisiae deletion strains, locus YDR502C, strain sam2, hits give low values 0.985 | S. cerevisiae deletion strains, locus YEL061C, strain CIN8, hits give low values 0.984 | [2] 0.993 | S. cerevisiae deletion strains, locus YER110C, hits give low values 0.986 | S. cerevisiae deletion strains, locus YER155C, strain BEM2, hits give low values 0.998 | S. cerevisiae deletion strains, locus YER167W, strain BCK2, hits give low values 0.992 | S. cerevisiae deletion strains, locus YGL078C, strain dbp3, hits give low values 0.999 | S. cerevisiae deletion strains, locus YGL086W, strain mad1, hits give low values 0.962 | S. cerevisiae deletion strains, locus YGL248W, strain PDE1, hits give low values 0.98 | [3] 1.01 | S. cerevisiae deletion strains, locus YGR135W, strain pre9, hits give low values 1.06 | S. cerevisiae deletion strains, locus YGR252W, strain gcn5, hits give low values 1.05 | S. cerevisiae deletion strains, locus YHR030C, strain SLT2, hits give low values 0.997 | S. cerevisiae deletion strains, locus YHR079C, strain IRE1 (second series), hits give low values 0.992 | S. cerevisiae deletion strains, locus YHR094C, strain hxt1, hits give low values 0.991 | S. cerevisiae deletion strains, locus YHR129C, strain ARP1, hits give low values 0.993 | S. cerevisiae deletion strains, locus YHR200W, strain rpn10, hits give low values 0.989 | S. cerevisiae deletion strains, locus YIL066C, strain RNR3, hits give low values 0.956 | S. cerevisiae deletion strains, locus YIL073C, strain SPO22, hits give low values 0.989 | S. cerevisiae deletion strains, locus YIL125W, strain kgd1, hits give low values 0.988 | S. cerevisiae deletion strains, locus YIR030C, strain dcg1, hits give low values 0.997 | S. cerevisiae deletion strains, locus YJL095W, strain BCK1, hits give low values 0.982 | S. cerevisiae deletion strains, locus YJL134W, strain LCB3, hits give low values 0.992 | S. cerevisiae deletion strains, locus YJL168C, strain set2, hits give low values 0.995 | S. cerevisiae deletion strains, locus YJL187C, strain SWE1 (second series), hits give low values 0.95 | S. cerevisiae deletion strains, locus YJR043C, strain POL32, hits give low values 0.99 | S. cerevisiae deletion strains, locus YKL009W, strain mrt4, hits give low values 0.978 | S. cerevisiae deletion strains, locus YKL068W, hits give low values 0.986 | S. cerevisiae deletion strains, locus YKL085W, strain MDH1 (second series), hits give low values 0.982 | S. cerevisiae deletion strains, locus YKL085W, strain MDH1, hits give low values 0.982 | S. cerevisiae deletion strains, locus YKL190W, strain CNB1, hits give low values 0.993 | S. cerevisiae deletion strains, locus YKR001C, strain vps1, hits give low values 0.978 | S. cerevisiae deletion strains, locus YLR039C, strain RIC1, hits give low values 0.95 | S. cerevisiae deletion strains, locus YLR058C, strain SHM2, hits give low values 0.982 | S. cerevisiae deletion strains, locus YLR102C, strain apc9, hits give low values 0.999 | S. cerevisiae deletion strains, locus YLR262C, strain YPT6, hits give low values 0.967 | S. cerevisiae deletion strains, locus YLR268W, strain sec22, hits give low values 0.983 | S. cerevisiae deletion strains, locus YLR330W, strain CHS5, hits give low values 0.989 | S. cerevisiae deletion strains, locus YLR342W, strain FKS1 (second series), hits give low values 1.07 | S. cerevisiae deletion strains, locus YLR371W, strain rom2, hits give low values 1.02 | S. cerevisiae deletion strains, locus YLR418C, strain cdc73, hits give low values 1.05 | S. cerevisiae deletion strains, locus YML016C, strain PPZ1, hits give low values 0.992 | S. cerevisiae deletion strains, locus YML032C, strain rad52, hits give low values 0.978 | S. cerevisiae deletion strains, locus YML124C, strain tub3, hits give low values 0.995 | S. cerevisiae deletion strains, locus YMR078C, strain ctf18, hits give low values 0.99 | S. cerevisiae deletion strains, locus YMR223W, strain ubp8, hits give low values 1.03 | S. cerevisiae deletion strains, locus YMR263W, strain SAP30, hits give low values 1 and 0.976 | S. cerevisiae deletion strains, locus YMR307W, strain GAS1, hits give low values 1.05 | S. cerevisiae deletion strains, locus YNL067W, strain RPL9B, hits give low values 0.959 | S. cerevisiae deletion strains, locus YNL128W, strain TEP1, hits give low values 1.01 | [4] 1.01 | [5] 1.01 | [6] 1.02 | S. cerevisiae deletion strains, locus YNL233W, strain BNI4, hits give low values 0.966 | S. cerevisiae deletion strains, locus YNL250W, strain rad50, hits give low values 0.967 | S. cerevisiae deletion strains, locus YNL271C, strain bni1, hits give low values 0.982 | S. cerevisiae deletion strains, locus YNL298W, strain CLA4, hits give low values 1 | S. cerevisiae deletion strains, locus YNL307C, strain MCK1, hits give low values 0.987 | [7] 1.02 and 0.994 | S. cerevisiae deletion strains, locus YNR052C, strain pop2, hits give low values 0.996 | S. cerevisiae deletion strains, locus YOL006C, strain TOP1, hits give low values 0.933 | S. cerevisiae deletion strains, locus YOL012C, strain htz1 1.04 | S. cerevisiae deletion strains, locus YOL147C, strain pex11, hits give low values 0.993 | S. cerevisiae deletion strains, locus YOR061W, strain CKA2, hits give low values 0.963 | S. cerevisiae deletion strains, locus YOR069W, strain VPS5, hits give low values 0.997 | [8] 1.01 | S. cerevisiae deletion strains, locus YOR136W, strain idh2, hits give low values 0.989 | S. cerevisiae deletion strains, locus YOR144C, strain elg1, hits give low values 0.994 | S. cerevisiae deletion strains, locus YOR184W, strain ser1, hits give low values 1 | S. cerevisiae deletion strains, locus YOR316C, strain cot1, hits give low values 0.986 | [9] 1.01 and 0.993 | S. cerevisiae deletion strains, locus YPR119W, strain clb2, hits give low values 0.988 | S. cerevisiae deletion strains, locus YPR141C, strain kar3, hits give low values 0.981 | S. cerevisiae deletion strains, locus YPR163C, strain tif3, hits give low values 0.986 | S. cerevisiae deletion strains, locus YPR167C, strain met16, hits give low values 0.992 | S. cerevisiae deletion strains, strain wtn01, hits give low values 1 | S. cerevisiae strains, strain wild type, hits give low values 0.987

CCCCS(=N)(=O)CC[C@H](N)C(=O)O (some centres not stated)
inactive: [1] 0.986 | S. cerevisiae deletion strains, locus YDR363W, strain ESC2, hits give low values 0.99 | [2] 1.01 | [3] 0.995 | [4] 0.984 | [5] 0.991 | [6] 0.983 | [7] 0.994 | [8] 0.977 | [9] 1
